High-throughput results: PubChem BioAssay, several laboratories
Shown are actives, neighbours in structure and some others; about 0.74% of the full set was active somewhere.
Vc quorum ag: inducers of Vibrio cholerae quorum light production without autoinducers | activation, % at 18.7 µM | 350,000 tested, 0.16% active | AID 588436 | V. cholerae BH1578 lux reporter, luminescence, 6 h; in the data active = activation mostly above about 9.7%, no sharp cut-off; inconclusive = no clear call, values can overlap the other calls; inactive = mostly below about 3.7%
Mtb UGM inh: Mtb UDP-galactopyranose mutase inhibition. P9WIQ1. purified UGM, fluorescence polarization probe displacement. inhibition, % at 10 µM. 320,000 tested, 0.06% active; in the data active = inhibition above about 10%, passing the limit was not always enough; inconclusive = no clear call, values can overlap the other calls
Mtb betalactam: beta-lactam sensitization of Mtb H37Rv; M. tuberculosis H37Rv growth with meropenem, percent inhibition; inhibition, % at 25 µM; 330,000 tested, 0.27% active; call rule not given here;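 also: growth measured after seven days incubation then overnight dye step; 0% = bacteria only wells and 100% = bacteria with antibiotic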
MazF activator: MazEF (E. coli) toxin RNase activation | P0AE70 | FAM/BHQ RNA-DNA oligo cleavage fluorescence, 5 h | activation, % at 20 µM | 350,000 tested, 0.32% active | AID 504720; in the data active = activation above about 50%
FadD28 FP inh: inhibitors of Mycobacterium tuberculosis FadD28 bisubstrate binding; FadD28 bisubstrate probe binding, fluorescence polarization; 360,000 tested, 0.22% active; inhibition, % at 12.5 µM; in the data active = inhibition above about 8.5%, passing the limit was not always enough; inconclusive = no clear call, values can overlap the other calls
Rv3671c inh: inhibits the M. tuberculosis serine protease Rv3671c; P9WHR9; inhibition, % at 5.96 µM; 320,000 tested, 0.048% active; AID 2606; in the data active = inhibition above about 38%;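 also: extracellular domain of Rv3671c used as enzyme; 0% = enzyme with DMSO and 100% = no enzyme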
Target sequence (P9WHR9 whole entry, looked up, the tested form may be a part): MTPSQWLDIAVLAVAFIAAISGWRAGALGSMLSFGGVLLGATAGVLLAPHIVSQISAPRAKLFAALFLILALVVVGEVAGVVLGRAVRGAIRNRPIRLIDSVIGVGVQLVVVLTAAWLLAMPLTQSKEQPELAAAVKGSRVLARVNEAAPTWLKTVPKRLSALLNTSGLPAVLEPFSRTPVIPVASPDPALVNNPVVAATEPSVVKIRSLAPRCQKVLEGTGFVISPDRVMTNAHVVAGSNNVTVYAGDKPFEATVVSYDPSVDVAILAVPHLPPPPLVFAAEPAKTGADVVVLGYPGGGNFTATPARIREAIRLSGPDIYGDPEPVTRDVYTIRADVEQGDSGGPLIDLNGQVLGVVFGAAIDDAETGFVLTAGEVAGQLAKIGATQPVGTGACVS
Numbers without * were called inactive; i = inactive; ? = inconclusive; . = no result given; + = active, no number.

SMILES | Vc quorum ag | Mtb UGM inh | Mtb betalactam | MazF activator | FadD28 FP inh | Rv3671c inh
CC(C)CN(C(=O)COc1ccccc1C(=O)NCc1ccccc1)C1CCS(=O)(=O)C1 (stereo not given) | -0.4 | . | . | 4.4 | -3.0 | .
Cc1ccc(NC(=O)CS(=O)CC(=O)Nc2ccccc2-c2ccc(C)o2)cc1 (stereo not given) | i | 3.5 | -1.0 | 300.1* | 0.0 | 7.4
CCN1C(=O)C(=Cc2cc(C)n(C3CC3)c2C)C(=O)N(CC)C1=S | -0.6 | -1.9 | 1.8 | 676.8* | -1.4 | -13.3
CC(C)c1cc(=O)oc2c3c4c(cc12)CCCN4CCC3 | 8.3 | 1.2 | 0.1 | 87.9* | -0.6 | -3.3
COc1ccc(OC)c(/C=C/C(=O)c2ccc3c(c2)OCCO3)c1 | -0.4 | -0.6 | 5.5 | 5.0 | -2.0 | -6.5
CCC12CN3CC(CC)(CN(C1)C3c1cccnc1)C2=O (stereo not given) | 16.7* | 0.7 | -15.8 | 6.5 | -2.7 | 6.0
COc1ccc2c(C)cc(SCC(=O)Nc3cc(C(N)=O)cc(C(N)=O)c3)nc2c1 | -0.5 | -1.4 | 2.0 | 104.1* | -2.5 | -30.5
CC1=C(C#N)C(=O)NC(=O)/C1=C\c1ccc(-c2cc(C)c(C)cc2[N+](=O)[O-])o1 | i | . | . | -3.0 | 14.7* | .
CN1CCc2c(sc3c2C(=O)NC(c2ccccc2)N3)C1 (stereo not given) | -0.6 | 3.6 | -0.8 | -70.3 | -2.2 | -8.7
O=C(CCNS(=O)(=O)c1ccccc1)N1CCN(c2ccccc2F)CC1 | -0.7 | 1.9 | -21.8 | -4.2 | -0.5 | -5.8
COc1ccc(/C=C2/SC(c3ccc(C)cc3)=NC2=O)cc1OC | i | -1.3 | -3.0 | -0.7 | -1.4 | 7.9
Clc1ccc(/C=C/c2nc3ccccc3[nH]2)cc1 | . | 0.4 | 18.4 | 67.5* | -9.8 | -16.8
CCCN(CC(=O)Nc1ccccc1C)C(=O)c1ccc(S(=O)(=O)N2CCC(C)CC2)cc1 | -0.9 | . | . | -1.1 | 0.3 | .
CN(C)c1ccc(C(=O)/C=C/c2ccccc2)cc1 | -0.5 | 4.3 | 1.5 | 458.9* | -1.9 | 1.8
COc1cccc(NC(=O)C2(C)CCN2CCc2ccccc2)c1 (stereo not given) | 3.3 | . | . | . | -4.9 | .
CCn1c(SCC(=O)NC(C)C)nnc1-c1cccs1 | 16.7* | 0.7 | 1.0 | 2.0 | 0.8 | 3.7
Cc1cc(C)n(CC(=O)c2ccc(Br)cc2)c(=O)c1C#N | 1.2 | . | -2.4 | 0.6 | -2.7 | 6.1
Cc1cccnc1NC(=O)CCNC(=O)c1ccccc1Cl | -4.2 | -0.4 | -6.3 | 5.6 | -3.0 | 5.8
CC(=O)Nc1cccc(C(=O)/C=C/c2ccc(N(C)C)cc2)c1 | -0.3 | -7.6 | -1.0 | 145.3* | -0.6 | -67.1
CN(C)/C=c1\sc2c(C#N)cc(C(=O)c3ccc(Br)cc3)n2c1=O | i | -0.3 | -11.8 | + | -4.3 | -6.7
C/C(CCC(C)C)=N\NS(=O)(=O)c1ccc(C)c([N+](=O)[O-])c1 | -0.4 | -1.3 | 21.6 | 81.7* | 1.0 | 2.6
O=C(NC(=S)Nn1cnnc1)c1ccc(F)cc1Cl | -0.1 | -0.2 | -3.3 | 5.5 | -2.9 | -6.9
CCCc1ccc2oc(C(=O)N3CCCC3)c(C)c2c1 | i | -2.9 | 2.0 | -0.5 | -2.6 | 2.2
CCn1c(=N)c(S(=O)(=O)c2ccc(C)cc2)cc2c(=O)n3ccccc3nc21 | . | -1.3 | -12.1 | . | . | 4.4
Clc1ccc(/C=C/c2nc3ccccc3[nH]2)c(Cl)c1 | i | 0.0 | 16.3 | 32.3 | -1.2 | -45.0
COc1ccccc1C(=O)NCC(c1cccs1)N1CCc2ccccc21 (stereo not given) | -3.7 | 2.5 | 0.9 | 0.8 | 1.8 | 1.2
COc1ccc(-c2ccc(-c3noc(-c4ccccc4C)n3)c(OC)n2)cc1 | i | -0.4 | 91.6 | -23.0 | -2.3 | -14.2
O=C1NC(=O)C(=Cc2ccc(-c3cc(Cl)ccc3[N+](=O)[O-])o2)C(=O)N1 | -0.8 | . | . | -13.8 | 4.3 | .
O=C1N=C(N2CCOCC2)S/C1=C/c1ccc(-c2ccccc2Cl)o1 | -0.3 | 2.7 | 10.1 | 107.1* | -0.2 | 4.6
Cc1noc(NS(=O)(=O)c2ccc(N/C=C\C(=O)c3cccc4ccccc34)cc2)c1C | i | -0.2 | 17.0 | -22.4 | 23.7* | -0.9
